# In ChEMBL document CHEMBL3988442, “University of Dundee, Small-Polar-MMV Screening Library” (2021):
# For some assays here: Measured potencies and affinities stand elsewhere.
# Legend:
# Set-up in all cases: scale not given: direction of the effect not stated beside the values
# [1] = target: Protein translocase subunit SecA (Escherichia coli (strain K12)) (UniProt P10408); assay: Assay to Identify E. coli SecA ATPase Inhibitors; assay type: functional; settings: 30 µM
# [2] = target: T1, Ubiquitin-activating enzyme e1, putative (Leishmania donovani (strain BPK282A1)) (UniProt E9BSI1); assay: Leishmania donovani Ubiquitin Activating Enzyme (LdE1); assay type: functional; settings: 30 µM
# T1 sequence (whole entry): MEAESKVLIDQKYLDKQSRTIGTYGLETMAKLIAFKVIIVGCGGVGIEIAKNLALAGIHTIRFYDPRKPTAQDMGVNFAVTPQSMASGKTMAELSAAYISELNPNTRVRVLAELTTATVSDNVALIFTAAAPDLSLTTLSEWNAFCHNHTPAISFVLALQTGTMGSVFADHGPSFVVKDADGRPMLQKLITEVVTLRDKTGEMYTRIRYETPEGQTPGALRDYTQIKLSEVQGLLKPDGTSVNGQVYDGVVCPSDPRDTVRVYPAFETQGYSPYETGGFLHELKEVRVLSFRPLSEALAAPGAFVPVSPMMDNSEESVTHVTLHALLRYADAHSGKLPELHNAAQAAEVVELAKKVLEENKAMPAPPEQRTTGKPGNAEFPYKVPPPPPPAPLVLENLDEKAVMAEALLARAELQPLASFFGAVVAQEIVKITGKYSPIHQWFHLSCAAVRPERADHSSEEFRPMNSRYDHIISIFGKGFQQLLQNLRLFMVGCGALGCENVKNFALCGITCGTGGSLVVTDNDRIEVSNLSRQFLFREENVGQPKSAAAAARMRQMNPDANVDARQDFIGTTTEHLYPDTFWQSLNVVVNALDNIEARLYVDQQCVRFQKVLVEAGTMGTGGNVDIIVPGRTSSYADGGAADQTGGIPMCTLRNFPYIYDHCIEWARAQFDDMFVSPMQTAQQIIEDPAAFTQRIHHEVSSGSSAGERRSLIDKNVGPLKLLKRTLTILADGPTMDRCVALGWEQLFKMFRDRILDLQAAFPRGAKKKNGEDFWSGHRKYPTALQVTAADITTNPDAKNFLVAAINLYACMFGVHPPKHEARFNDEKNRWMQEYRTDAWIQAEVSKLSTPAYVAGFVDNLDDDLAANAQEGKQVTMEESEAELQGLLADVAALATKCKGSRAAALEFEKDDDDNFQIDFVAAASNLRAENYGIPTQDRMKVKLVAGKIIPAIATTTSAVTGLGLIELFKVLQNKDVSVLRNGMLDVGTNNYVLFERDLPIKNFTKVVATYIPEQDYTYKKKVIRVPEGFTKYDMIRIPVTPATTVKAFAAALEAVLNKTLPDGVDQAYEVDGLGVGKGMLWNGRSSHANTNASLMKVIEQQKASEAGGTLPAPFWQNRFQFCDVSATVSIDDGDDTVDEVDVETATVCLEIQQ
# [3] = target: AMP-activated protein kinase, AMPK (Homo sapiens) (UniProt P54646+O43741+P54619+Q9UGJ0+Q9Y478+Q13131+Q9UGI9); assay: AMP-dependent Kinase enzyme assay. An in vitro enzyme assay that detects ADP turnover that is directly proportional to AMPK activity. This uses naive AMPK that is activated during the assay with MK-8722; assay type: functional; settings: 30 µM
# [4] = target: Sialic acid-binding Ig-like lectin 9 (Homo sapiens) (UniProt Q9Y336); assay: Hs-Siglec9 ALPHAscreen SOP 20170721; settings: 10 µM
# Sialic acid-binding Ig-like lectin 9 (Homo sapiens), sequence (Q9Y336 whole entry): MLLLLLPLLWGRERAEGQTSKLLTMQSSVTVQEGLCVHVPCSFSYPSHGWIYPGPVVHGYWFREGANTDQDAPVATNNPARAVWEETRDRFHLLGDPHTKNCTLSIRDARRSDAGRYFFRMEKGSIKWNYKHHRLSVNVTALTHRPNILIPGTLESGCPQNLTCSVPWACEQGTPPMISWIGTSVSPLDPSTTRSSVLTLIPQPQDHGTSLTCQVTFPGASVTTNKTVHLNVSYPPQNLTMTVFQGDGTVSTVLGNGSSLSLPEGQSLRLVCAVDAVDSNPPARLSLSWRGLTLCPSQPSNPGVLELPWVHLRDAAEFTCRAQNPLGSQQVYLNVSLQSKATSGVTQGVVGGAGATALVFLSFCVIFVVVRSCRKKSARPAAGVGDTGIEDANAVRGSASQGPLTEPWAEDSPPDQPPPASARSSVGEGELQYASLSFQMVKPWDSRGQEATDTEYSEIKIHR
# Trypanosoma cruzi = assay: Trypanosoma cruzi phosphomannomutase and mannose-1-phosphate guanylyltransferase assay; assay type: functional; settings: 10 µM
# [5] = target: T2, Arginase-2, mitochondrial (Homo sapiens) (UniProt P78540); assay: in vitro enzyme assay to detect the production of urea directly proportional to the activity of Arginase II; assay type: functional; settings: 33.3 µM; note: in the data most compounds retested in dose-response had high values
# T2 sequence (whole entry): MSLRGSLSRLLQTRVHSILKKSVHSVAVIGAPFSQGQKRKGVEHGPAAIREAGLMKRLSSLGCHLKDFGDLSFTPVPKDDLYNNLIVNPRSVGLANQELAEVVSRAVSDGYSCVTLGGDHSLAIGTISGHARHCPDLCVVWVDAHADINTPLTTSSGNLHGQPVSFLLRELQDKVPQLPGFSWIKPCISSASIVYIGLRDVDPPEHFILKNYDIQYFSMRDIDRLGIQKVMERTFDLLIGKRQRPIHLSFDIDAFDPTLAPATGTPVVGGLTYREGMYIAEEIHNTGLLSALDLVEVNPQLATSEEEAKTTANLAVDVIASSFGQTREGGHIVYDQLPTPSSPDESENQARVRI
# [6] = target: T3, Proteasome subunit beta (Trypanosoma cruzi) (UniProt O96673); assay: Trypanosoma cruzi proteasome chymotrypsin-like activity (TcProtChymo) assay.; note: in the data most compounds retested in dose-response had high values; assay type: functional; settings: 9.37 µM
# T3 sequence (whole entry): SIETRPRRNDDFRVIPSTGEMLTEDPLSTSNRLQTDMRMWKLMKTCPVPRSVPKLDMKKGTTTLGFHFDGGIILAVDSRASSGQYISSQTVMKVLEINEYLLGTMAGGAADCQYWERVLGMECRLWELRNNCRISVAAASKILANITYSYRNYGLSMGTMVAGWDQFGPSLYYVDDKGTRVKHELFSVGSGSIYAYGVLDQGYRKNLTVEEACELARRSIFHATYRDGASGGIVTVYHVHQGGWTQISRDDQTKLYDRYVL
# Homo sapiens = organism: Homo sapiens; assay: To identify inhibition of the IFN signalling (Jak-Stat) pathway via expression of an eGFP reporter gene under the control of an IFN-stimulated response element (ISRE) containing MxA promoter.; assay type: functional; settings: 30 µM
# [7] = target: T4, Tyrosyl-tRNA synthetase, putative (Trypanosoma cruzi (strain CL Brener)) (UniProt Q4DSP6); assay: Trypanosoma cruzi tyrosyl tRNA synthetase (TcYRS) _High Tyrosine SOP; assay type: functional; settings: 30 µM; note: in the data most compounds retested in dose-response had high values
# T4 sequence (whole entry): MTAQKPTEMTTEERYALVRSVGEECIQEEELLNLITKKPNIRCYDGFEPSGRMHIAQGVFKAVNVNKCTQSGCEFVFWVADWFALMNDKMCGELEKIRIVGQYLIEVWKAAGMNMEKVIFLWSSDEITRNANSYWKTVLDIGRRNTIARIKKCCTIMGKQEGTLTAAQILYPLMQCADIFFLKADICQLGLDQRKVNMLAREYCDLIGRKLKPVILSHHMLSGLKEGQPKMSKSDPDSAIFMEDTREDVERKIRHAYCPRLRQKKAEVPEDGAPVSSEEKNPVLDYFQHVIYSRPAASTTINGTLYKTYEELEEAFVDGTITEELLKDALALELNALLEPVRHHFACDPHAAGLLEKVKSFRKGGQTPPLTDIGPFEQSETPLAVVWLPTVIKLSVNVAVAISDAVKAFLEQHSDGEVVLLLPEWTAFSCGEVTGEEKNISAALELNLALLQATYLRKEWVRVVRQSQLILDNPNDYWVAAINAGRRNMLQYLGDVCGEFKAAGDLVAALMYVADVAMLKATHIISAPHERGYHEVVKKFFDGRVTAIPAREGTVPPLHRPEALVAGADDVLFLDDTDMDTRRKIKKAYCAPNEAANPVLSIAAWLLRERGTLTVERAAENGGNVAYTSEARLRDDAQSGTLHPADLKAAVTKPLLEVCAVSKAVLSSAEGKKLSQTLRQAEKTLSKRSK
# [8] = target: T4, Tyrosyl-tRNA synthetase, putative (Trypanosoma cruzi (strain CL Brener)); assay: Trypanosoma cruzi tyrosyl tRNA synthetase (TcYRS) SOP; assay type: functional; settings: 30 µM
# [9] = target: Chromo domain-containing protein 1 (Saccharomyces cerevisiae (strain ATCC 204508 / S288c) (Baker's yeast)) (UniProt P32657); assay: ScCHD-1 Enzyme Inhibition Assay; assay type: functional; settings: 30 µM; note: in the data most compounds retested in dose-response had high values
# Chromo domain-containing protein 1 (Saccharomyces cerevisiae (strain ATCC 204508 / S288c) (Baker's yeast)), sequence (P32657 whole entry, the tested form may be a part): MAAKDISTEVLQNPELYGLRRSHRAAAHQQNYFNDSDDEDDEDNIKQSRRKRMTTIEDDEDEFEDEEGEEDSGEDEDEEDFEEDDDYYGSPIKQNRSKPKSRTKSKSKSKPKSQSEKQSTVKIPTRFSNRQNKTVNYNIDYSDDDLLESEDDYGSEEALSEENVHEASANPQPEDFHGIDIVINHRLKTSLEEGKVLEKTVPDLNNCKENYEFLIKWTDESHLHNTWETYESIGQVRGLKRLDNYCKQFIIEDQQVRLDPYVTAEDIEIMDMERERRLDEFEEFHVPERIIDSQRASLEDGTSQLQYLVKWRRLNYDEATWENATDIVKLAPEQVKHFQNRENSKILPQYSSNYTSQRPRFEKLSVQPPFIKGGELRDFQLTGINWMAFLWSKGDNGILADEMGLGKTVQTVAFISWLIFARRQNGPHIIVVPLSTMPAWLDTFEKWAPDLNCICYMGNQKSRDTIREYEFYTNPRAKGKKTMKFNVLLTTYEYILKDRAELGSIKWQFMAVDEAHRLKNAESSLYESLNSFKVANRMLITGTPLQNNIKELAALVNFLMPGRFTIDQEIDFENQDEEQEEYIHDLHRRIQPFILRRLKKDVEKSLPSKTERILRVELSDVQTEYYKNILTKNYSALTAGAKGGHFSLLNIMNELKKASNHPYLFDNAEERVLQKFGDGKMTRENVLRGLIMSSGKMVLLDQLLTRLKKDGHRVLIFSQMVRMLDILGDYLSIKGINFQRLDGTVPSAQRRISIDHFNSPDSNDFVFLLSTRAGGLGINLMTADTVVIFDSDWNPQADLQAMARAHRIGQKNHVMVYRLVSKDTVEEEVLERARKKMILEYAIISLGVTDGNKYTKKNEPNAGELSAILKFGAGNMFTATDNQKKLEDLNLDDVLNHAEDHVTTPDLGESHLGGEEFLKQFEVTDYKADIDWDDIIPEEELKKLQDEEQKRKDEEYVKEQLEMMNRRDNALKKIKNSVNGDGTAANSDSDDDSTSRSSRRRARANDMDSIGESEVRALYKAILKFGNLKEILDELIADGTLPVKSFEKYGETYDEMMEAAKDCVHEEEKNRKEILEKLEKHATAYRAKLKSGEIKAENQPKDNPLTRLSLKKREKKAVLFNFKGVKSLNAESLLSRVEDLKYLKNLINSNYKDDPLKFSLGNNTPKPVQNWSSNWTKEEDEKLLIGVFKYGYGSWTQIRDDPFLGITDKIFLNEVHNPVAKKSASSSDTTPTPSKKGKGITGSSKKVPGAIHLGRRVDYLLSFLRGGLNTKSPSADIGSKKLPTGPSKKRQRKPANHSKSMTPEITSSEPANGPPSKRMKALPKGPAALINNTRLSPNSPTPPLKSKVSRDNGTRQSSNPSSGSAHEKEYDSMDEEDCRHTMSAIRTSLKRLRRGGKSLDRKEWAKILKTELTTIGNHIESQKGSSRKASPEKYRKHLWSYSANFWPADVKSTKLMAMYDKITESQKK
# Protein translocase subunit SecA (Escherichia coli (strain K12)), sequence (P10408 whole entry): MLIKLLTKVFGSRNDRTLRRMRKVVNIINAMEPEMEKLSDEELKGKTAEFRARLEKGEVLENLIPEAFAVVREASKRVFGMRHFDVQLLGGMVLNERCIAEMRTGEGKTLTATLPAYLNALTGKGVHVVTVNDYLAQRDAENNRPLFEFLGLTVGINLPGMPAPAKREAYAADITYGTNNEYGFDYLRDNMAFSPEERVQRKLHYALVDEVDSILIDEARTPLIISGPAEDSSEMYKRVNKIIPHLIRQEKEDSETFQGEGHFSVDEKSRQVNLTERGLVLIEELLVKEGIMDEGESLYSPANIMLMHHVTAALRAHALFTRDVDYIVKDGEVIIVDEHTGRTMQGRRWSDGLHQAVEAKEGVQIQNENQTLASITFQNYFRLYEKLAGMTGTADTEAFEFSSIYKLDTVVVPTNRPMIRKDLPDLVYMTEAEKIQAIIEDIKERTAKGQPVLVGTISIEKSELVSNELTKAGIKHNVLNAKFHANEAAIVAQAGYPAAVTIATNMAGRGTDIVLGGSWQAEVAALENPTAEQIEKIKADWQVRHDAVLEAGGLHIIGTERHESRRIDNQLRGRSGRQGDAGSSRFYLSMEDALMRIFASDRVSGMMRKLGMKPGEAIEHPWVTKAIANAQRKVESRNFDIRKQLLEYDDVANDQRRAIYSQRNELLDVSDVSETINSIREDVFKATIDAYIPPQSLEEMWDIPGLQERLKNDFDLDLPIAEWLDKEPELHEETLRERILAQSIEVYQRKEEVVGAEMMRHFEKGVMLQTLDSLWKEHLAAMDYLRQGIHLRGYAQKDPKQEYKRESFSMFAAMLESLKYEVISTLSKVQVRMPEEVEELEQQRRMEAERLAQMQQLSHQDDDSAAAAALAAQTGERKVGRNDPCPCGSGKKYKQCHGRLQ
SMILES,Percent Effect [1],Percent Effect [2],Percent Effect [3],Percent Effect [4],Percent Effect (Trypanosoma cruzi),Percent Effect [5],Percent Effect [6],Percent Effect (Homo sapiens),Percent Effect [7],Percent Effect [8],Percent Effect [9]
CCn1c(CN(C)C)nnc1C1CCN(Cc2ccccc2)CC1,-0.0485%,10.4%,2.85%,13.5%,5.61%,-6.9%,11.7%,12.4%,7.53%,21%,-8.57%
CCc1csc(C2CCCN(C(=O)c3ccnc(N(C)C)c3)C2)n1 (stereo not given),-1.95%,13.2%,0.891%,-9.58%,4.58%,-3.55%,7.77%,41.7%,4.25%,13%,-4.33%
CCc1nc(C2CCCN2C(=O)CCNS(C)(=O)=O)no1 (stereo not given),-2.77%,27%,-4.56%,-1.58%,3.25%,-2.03%,19%,21.8%,7.92%,23.2%,-6.19%
CC(=O)NCC(=O)N1Cc2nccn2CC(CN2CCCC2)C1 (stereo not given),-4.42%,5.41%,1.1%,-2.08%,-5.77%,0.955%,19.6%,5.21%,6.49%,10.3%,-0.00691%
CNC(=O)CS(=O)(=O)Cc1coc(-c2ccc(F)cc2)n1,-2.82%,5.41%,-2.17%,1.48%,3.67%,2.38%,7.59%,-3.27%,5.82%,12.2%,-1.98%
COCC(=O)N1CC[C@H]2C[C@H](C)O[C@@H]2C1,-3.06%,13.3%,4.66%,-5.49%,4.53%,-2.56%,17.4%,-11.4%,7.45%,14.1%,-3.21%
CCc1ccc(S(=O)(=O)Nc2cc(C(=O)O)c(F)cc2F)s1,-10.3%,2.63%,-14.5%,19.8%,9.99%,1.08%,6.51%,4.81%,2.46%,16.1%,-10.2%
COc1ccc(C(O)CNC(=O)Nc2cc(C)nn2C)cc1 (stereo not given),-8.64%,5.26%,3.77%,-0.779%,-9.59%,-1.53%,15.4%,20.4%,-3.43%,-2.44%,-6.99%
CN(C)C(=O)[C@@H]1CCO[C@@H]2CCN(CCc3ccccc3)C[C@@H]21,-1.12%,10.8%,-3.68%,0.659%,2.15%,38.8%,9.21%,0.342%,-4.95%,15.8%,-6.78%
COCc1cnc2n1CCN(C(=O)C1=CCCCC1)C2C (stereo not given),2.94%,17.3%,-3.72%,-2.8%,-1.77%,-16.7%,15.5%,33%,3.17%,12.8%,-8.38%
